This is an account of results in PubChem BioAssay (Tox21).

The nature of assay [1]: Nuclear factor erythroid 2-related factor 2/antioxidant responsive element (Nrf2/ARE) small molecule agonists: qHTS cell viability counter screen in human keratinocytes (AID 1919968; active = well fitted curve in the direction sought with a large enough effect in the repeat runs; an effect the other way counts as inactive or inconclusive; also: nearly all actives have a fitted effect of over 55% in size). In a few lines:
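CellTiter-Fluor fluorescence, read 1 h after reagent, gave viability in the same wells as the ARE-luciferase assay. KeratinoSens cells (1,500/well) had 23 h compound exposure at 37 C/5% CO2 following 5 h plating.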

Assay [2] in a line: Nuclear factor erythroid 2-related factor 2/antioxidant responsive element (Nrf2/ARE) small molecule agonists: luciferase reporter gene qHTS assay in human keratinocytes (AID 1919969). Also: nearly all actives have a fitted effect of over 35% in size. Also: potency is read from the fitted curve at half-maximal effect. Background: A reporter such as luciferase makes a cellular process visible.
Assay [3] deals with Gonadotropin-releasing hormone receptor (Homo sapiens) (UniProt P30968). The assay can be described thus: Human gonadotropin-releasing hormone receptor (GnRHR) small molecule agonists, calcium flux assay in GnRHR-HEK293 cells (AID 1920063). Also: nearly all actives have a fitted effect of over 35% in size. In a few lines:
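Agonist mode: compounds at 15 concentrations, in triplicate, went onto calcium dye-loaded GnRHR-HEK293 cells. Intracellular calcium was then followed as 480/540 nm fluorescence at 1 s intervals over 3 min.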
In general terms: Calcium assays in cells follow changes in intracellular calcium, usually with a dye or a luminescent sensor.

For assay [4], the target named is KiSS-1 receptor (Homo sapiens) (UniProt Q969F8). The assay can be described thus: Human kisspeptin (KISS1R) small molecule agonists, calcium flux assay in KISS1R-HEK293 cells (AID 1920064; active = well fitted curve in the direction sought with a large enough effect in the repeat runs; an effect the other way counts as inactive or inconclusive). In a few lines:
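Agonist mode: intracellular calcium rise tracked at 1 s intervals over 3 min (480/540 nm) immediately after compound addition to dye-loaded KISS1R-HEK293 stable cells. Each compound tested at 15 concentrations in triplicate.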

Assay [5] is described as follows: p53 small molecule agonists, cell-based qHTS assay with rat liver microsomes (AID 1963578). An outline of the steps: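 Compound in DMSO added to p53RE-bla cells 5 h post-plating; rat microsomes/NADPH 0.5 mg/mL final; 16 h, 37 C; LiveBLAzer 2 h RT.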
(In general: In qHTS, concentration-response curves come from the screen itself.)

Assay [6] is described as follows: p53 small molecule agonists, cell-based qHTS assay with human liver microsomes: qHTS cell viability counter screen (AID 1963579). Also: nearly all actives have a fitted effect of over 45% in size. An outline of the steps: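 HLM-supplemented (0.5 mg/mL final) and NADPH-supplemented (0.5 mg/mL final) p53RE-bla cultures, 4,000 cells per well, were dosed with compounds in DMSO for 16 h at 37 C; luminescent ATP detection (CellTiter-Glo, 30 min, room temperature) quantified surviving cells.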

A short description of assay [7]: p53 small molecule agonists, cell-based qHTS assay with rat liver microsomes: qHTS cell viability counter screen (AID 1963580). Also: nearly all actives have a fitted effect of over 45% in size. In a few lines:
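Luminescent ATP readout (CellTiter-Glo, 30 min at room temperature) reports viability of p53RE-bla HCT-116 cells after 16 h at 37 C with test compounds under metabolic activation by rat liver microsomes and NADPH at 0.5 mg/mL final each.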

Assay [8] in a line: p53 small molecule agonists, cell-based qHTS assay: qHTS cell viability counter screen (AID 1963581). Also: nearly all actives have a fitted effect of over 45% in size. An outline of the steps: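 Counter screen read by CellTiter-Glo luminescence (ATP content, 30 min at room temperature), run in the same wells as the beta-lactamase reporter read. HCT-116 p53RE-bla cells saw compounds for 16 h at 37 C.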
Assay [9] is described as follows: p53 small molecule agonists, cell-based qHTS assay (AID 1963582; active = well fitted activation curve with a large enough effect in the signal ratio in the repeat runs, not every such curve was filed as active; the % refers to the signal ratio). In a few lines: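 Read-out is beta-lactamase FRET fluorescence after 2 h at room temperature with LiveBLAzer B/G substrate. p53 response element-bla cells were treated 16 h at 37 C with compounds in DMSO, added 5 h after seeding.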
In assay [10] the target is 5-hydroxytryptamine receptor 2A (Homo sapiens) (UniProt P28223). The assay can be described thus: 5-hydroxytryptamine receptor 2A (HTR2A) small molecule antagonists, cell-based qHTS assay (AID 1963586). Also: nearly all actives have a fitted effect of over 45% in size. In a few lines:
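CHO cells stably expressing human HTR2A were plated for 18 h at 37 C, then loaded with calcium dye for 1 h. Compounds were preincubated 5 min at room temperature before DOI (4 nM solution) was added. Kinetic fluorescence was read for 3 min.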

Assay [11] has the same target. The assay can be described thus: 5-hydroxytryptamine receptor 2A (HTR2A) small molecule agonists, cell-based qHTS assay (AID 1963587). Also: nearly all actives have a fitted effect of over 30% in size. In a few lines: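 HTR2A-CHO cells, plated 18 h at 37 C/5% CO2, dye-loaded 1 h at 37 C; compounds in DMSO added by pin tool (agonist mode). Intracellular calcium flux read as kinetic fluorescence on FDSS over 2 min at 1 s intervals.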

In assay [12] the target is Muscarinic acetylcholine receptor M1 (Homo sapiens) (UniProt P11229). Nature of the assay: Cholinergic receptor muscarinic 1 (CHRM1) small molecule antagonists, cell-based qHTS assay (AID 1963588). Also: nearly all actives have a fitted effect of over 40% in size. In a few lines: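 Compounds were tested at 15 concentrations in three independent runs. Dye-loaded CHRM1-CHO cells were exposed 5 min at room temperature before stimulation by acetylcholine added at 50nM. Intracellular calcium was read kinetically on FDSS for 3 min.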
Chain of Muscarinic acetylcholine receptor M1 (Homo sapiens) (P11229 whole entry, looked up): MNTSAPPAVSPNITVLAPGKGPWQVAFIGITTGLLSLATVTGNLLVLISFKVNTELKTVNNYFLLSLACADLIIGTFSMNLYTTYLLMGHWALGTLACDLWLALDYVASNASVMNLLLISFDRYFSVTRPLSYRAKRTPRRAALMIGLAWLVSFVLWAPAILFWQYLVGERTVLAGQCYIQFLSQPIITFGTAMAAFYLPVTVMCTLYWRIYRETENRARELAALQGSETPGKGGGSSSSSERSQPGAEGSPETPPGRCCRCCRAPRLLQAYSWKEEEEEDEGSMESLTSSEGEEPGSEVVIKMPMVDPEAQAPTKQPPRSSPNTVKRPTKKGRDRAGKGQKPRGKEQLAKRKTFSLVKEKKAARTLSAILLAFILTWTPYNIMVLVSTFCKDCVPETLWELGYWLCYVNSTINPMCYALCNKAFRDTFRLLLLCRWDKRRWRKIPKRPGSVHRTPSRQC

Assay [13] can be described thus: cAMP Responsive Elements (CRE) small molecule agonists, cell-based qHTS assay (AID 1963590). An outline of the steps:
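Agonist mode: compound added to CRE-bla HEK 293T cells (2,000/well, 18 h after plating) for 3 h at 37 C/5% CO2. Reporter activity detected via FRET beta-lactamase substrate, 2 h room-temperature loading.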

Assay [14] is described as follows: cAMP Responsive Elements (CRE) small molecule antagonists, cell-based qHTS assay (AID 1963591; active = well fitted inhibition curve with a large enough effect in the signal ratio in the repeat runs, not every such curve was filed as active; the % refers to the signal ratio). In a few lines: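 Antagonist mode: compounds are added alongside the adenylyl cyclase activator NKH477 (0.25 uM final) to CRE-bla HEK293T cells for 3 h. LiveBLAzer FRET substrate, 2 h at room temperature, reports bla expression.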
In assay [15] the target is Beta-2 adrenergic receptor (Homo sapiens) (UniProt P07550). Nature of the assay: Adrenergic beta2 receptor (ADRB2) small molecule antagonists, cell-based qHTS assay (AID 1963592). Also: series mostly up to about 92 µM; nearly all actives have a fitted effect of over 50% in size. An outline of the steps: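 Assay format: CHO-ADRB2 cells, 18-20hr seeding at 37C/5% CO2, then compound plus 1nM isoproterenol agonist mix for 0.5hr RT. Homogeneous time-resolved fluorescence cAMP detection after 1hr, expressed as 665/615 nm ratio.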
Chain of Beta-2 adrenergic receptor (Homo sapiens) (P07550 whole entry, looked up): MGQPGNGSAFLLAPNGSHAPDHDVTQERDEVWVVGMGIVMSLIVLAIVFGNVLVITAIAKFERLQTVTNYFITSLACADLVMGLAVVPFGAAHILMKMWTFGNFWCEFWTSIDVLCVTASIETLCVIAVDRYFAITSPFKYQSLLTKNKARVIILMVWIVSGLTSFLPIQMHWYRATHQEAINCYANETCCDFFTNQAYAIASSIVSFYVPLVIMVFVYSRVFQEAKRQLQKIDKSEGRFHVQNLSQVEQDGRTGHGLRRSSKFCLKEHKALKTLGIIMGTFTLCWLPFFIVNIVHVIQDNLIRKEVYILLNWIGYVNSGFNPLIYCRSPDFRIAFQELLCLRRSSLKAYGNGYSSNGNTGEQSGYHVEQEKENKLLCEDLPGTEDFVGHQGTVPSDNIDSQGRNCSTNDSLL

Assay [16] deals with D(2) dopamine receptor (Homo sapiens) (UniProt P14416). The assay can be described thus: Dopamine D2 receptor (DRD2) small molecule agonists, cell-based qHTS assay (AID 1963594). Also: nearly all actives have a fitted effect of over 35% in size. An outline of the steps: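 HEK293 cells stably expressing DRD2 were cultured 24 h at 37 C, then given Ro20-1724 (0.1 mM final) and compounds for 10 min at room temperature. NKH477 (200nM) was then added for 30 min. cAMP was read by HTRF.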
Chain of D(2) dopamine receptor (Homo sapiens) (P14416 whole entry, looked up): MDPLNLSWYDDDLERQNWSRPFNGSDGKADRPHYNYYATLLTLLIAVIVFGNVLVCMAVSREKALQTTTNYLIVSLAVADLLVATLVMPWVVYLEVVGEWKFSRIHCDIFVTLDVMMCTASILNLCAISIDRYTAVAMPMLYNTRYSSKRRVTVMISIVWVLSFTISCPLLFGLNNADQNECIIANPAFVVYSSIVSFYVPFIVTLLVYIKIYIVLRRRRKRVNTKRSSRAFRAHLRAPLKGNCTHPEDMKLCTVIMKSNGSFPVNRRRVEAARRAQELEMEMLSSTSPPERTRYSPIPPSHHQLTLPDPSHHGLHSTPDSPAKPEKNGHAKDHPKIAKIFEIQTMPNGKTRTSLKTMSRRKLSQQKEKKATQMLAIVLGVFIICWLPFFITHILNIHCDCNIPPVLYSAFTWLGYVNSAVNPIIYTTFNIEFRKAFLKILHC

Assay [17] has the same target. The assay can be described thus: Dopamine D2 receptor (DRD2) small molecule antagonists, cell-based qHTS assay (AID 1963595; active = well fitted inhibition curve with a large enough effect in the signal ratio in the repeat runs, with a control signal flat; the % refers to the signal ratio). An outline of the steps:
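HEK293 cells stably expressing DRD2 were preincubated with 0.1 mM Ro20-1724, then with compound for 10 min at room temperature. Cells were stimulated with 200 nM NKH477 plus 12 nM quinpirole for 30 min, and cAMP was read by HTRF.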

For assay [18], the target named is Muscarinic acetylcholine receptor M1 (Homo sapiens) (UniProt P11229). Nature of the assay: Cholinergic receptor muscarinic 1 (CHRM1) small molecule agonists, cell-based qHTS assay (AID 1963589). Also: nearly all actives have a fitted effect of over 35% in size. An outline of the steps: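 Agonist-mode calcium-flux screen: compounds at 15 concentrations, three independent runs, were pin-transferred onto dye-loaded human CHRM1-CHO cells. Fluorescence was then recorded kinetically every second over minutes.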

Assay [19] has as its target Beta-2 adrenergic receptor (Homo sapiens) (UniProt P07550). Nature of the assay: Adrenergic beta2 receptor (ADRB2) small molecule agonists, cell-based qHTS assay (AID 1963593).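 Also: CHO cells stably overexpressing human ADRB2.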 In a few lines: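 CHO cells stably over-expressing ADRB2 were plated overnight at 37C, then dosed with compounds plus a stimulation mix containing 100uM IBMX and 25uM Ro-20-1724 for 0.5hr at room temperature. cAMP was measured by HTRF competition, 1hr.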

SMILES strings stand for the structures. Values without a mark were called inactive. Results filed as inconclusive are left out. The source made the active and inactive calls. Unless noted, calls follow the shape of the full dose curve.

Chain of KiSS-1 receptor (Homo sapiens) (Q969F8 whole entry, looked up): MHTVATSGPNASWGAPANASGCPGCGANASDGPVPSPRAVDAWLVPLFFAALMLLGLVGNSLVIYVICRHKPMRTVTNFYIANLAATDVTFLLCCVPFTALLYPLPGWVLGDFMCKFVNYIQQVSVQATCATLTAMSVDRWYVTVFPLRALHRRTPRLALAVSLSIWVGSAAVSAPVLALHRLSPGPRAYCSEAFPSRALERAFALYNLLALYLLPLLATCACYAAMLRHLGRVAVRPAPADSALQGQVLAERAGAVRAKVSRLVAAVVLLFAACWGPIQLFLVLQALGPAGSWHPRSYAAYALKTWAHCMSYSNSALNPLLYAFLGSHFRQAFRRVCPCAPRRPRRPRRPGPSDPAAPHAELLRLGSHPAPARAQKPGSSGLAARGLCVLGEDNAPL
Chain of 5-hydroxytryptamine receptor 2A (Homo sapiens) (P28223 whole entry, looked up): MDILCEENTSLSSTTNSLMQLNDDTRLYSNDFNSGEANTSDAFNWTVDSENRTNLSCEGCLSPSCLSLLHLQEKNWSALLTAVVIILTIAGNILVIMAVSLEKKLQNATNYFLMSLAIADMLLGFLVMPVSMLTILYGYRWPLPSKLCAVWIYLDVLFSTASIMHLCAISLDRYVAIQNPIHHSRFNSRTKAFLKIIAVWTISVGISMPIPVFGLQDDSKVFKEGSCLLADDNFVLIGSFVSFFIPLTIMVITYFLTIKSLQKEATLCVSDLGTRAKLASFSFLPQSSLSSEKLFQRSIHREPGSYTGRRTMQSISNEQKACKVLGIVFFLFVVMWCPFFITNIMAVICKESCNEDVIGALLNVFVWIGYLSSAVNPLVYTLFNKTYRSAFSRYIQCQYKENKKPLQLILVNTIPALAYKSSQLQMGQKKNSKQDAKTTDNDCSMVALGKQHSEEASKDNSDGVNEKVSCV
Chain of Gonadotropin-releasing hormone receptor (Homo sapiens) (P30968 whole entry, looked up): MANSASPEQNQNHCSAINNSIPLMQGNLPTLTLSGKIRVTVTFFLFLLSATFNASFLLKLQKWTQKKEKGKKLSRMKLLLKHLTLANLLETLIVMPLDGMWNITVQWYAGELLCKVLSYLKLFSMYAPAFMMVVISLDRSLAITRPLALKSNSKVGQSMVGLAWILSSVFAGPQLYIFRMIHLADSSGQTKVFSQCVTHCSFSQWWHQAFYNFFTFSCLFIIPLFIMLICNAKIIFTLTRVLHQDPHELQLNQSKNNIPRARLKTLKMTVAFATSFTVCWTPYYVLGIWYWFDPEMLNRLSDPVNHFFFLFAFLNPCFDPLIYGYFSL

Take `O=C(OOC(=O)c1ccccc1)c1ccccc1`: the Potency entry in assay [1], in assay [2], in [3], in assay [5], in assay [6] and in assay [7] was “inactive” in each case. Also, the Potency entry in [8], in assay [9], in assay [10], in assay [11], in assay [12] and in assay [13] was “inactive” throughout. In addition, the Potency result in assay [14], in assay [15], in assay [16] and in assay [17] was “inactive” in each case. For the same molecule, in [4], the outcome was inactive.
In the case of `CC(=O)[C@H]1CC[C@H]2[C@@H]3C=CC4=CC(=O)CC[C@@]4(C)[C@@H]3CC[C@]12C`, the Potency entry in assay [1], in assay [2], in [3], in assay [5], in [6] and in assay [7] was “inactive” each time. The Potency result in assay [8], in assay [9], in [10], in assay [11], in assay [18] and in assay [14] was “inactive” in each case. Besides, the Potency result in [15], in [19], in [16] and in assay [17] was “inactive” each time. Also, the outcome in assay [4] was inactive.
Regarding `CCC(Cc1ccccc1)(C(=O)c1ccc(N2CCOCC2)cc1)N(C)C` (stereo not drawn), the Potency entry in assay [1], in assay [3], in [5], in assay [6], in [7] and in assay [8] was “inactive” each time. In addition, the Potency result in assay [9], in [10], in [11], in assay [18], in assay [15] and in assay [19] was “inactive” each time. Also, the Potency result in assay [16] is “inactive”. The Potency in assay [2] was 68.6 µM (active). Moreover, the outcome in assay [4] was inactive.
As to `CC(=O)OC1CCCCC1C(C)(C)C` (stereo not drawn), the Potency result in [1], in assay [2], in assay [3], in assay [5], in assay [6] and in assay [7] was “inactive” throughout. Also, the Potency entry in [8], in assay [9], in assay [10], in [11], in assay [12] and in assay [18] was “inactive” throughout. Besides, the Potency result in assay [13], in [15], in assay [16] and in assay [17] was “inactive” throughout. For the same molecule, in assay [4], the result was inactive.
Consider `O=C(CO)[C@@H](O)[C@H](O)[C@H](O)CO`, for which the Potency result in assay [1], in assay [2], in assay [3], in assay [5], in assay [6] and in assay [7] was “inactive” throughout. The Potency entry in assay [8], in assay [9], in assay [11], in [12], in assay [18] and in [14] was “inactive” in each case. The Potency result in assay [15], in assay [16] and in assay [17] was “inactive” in each case. For the same molecule, in [4], the result was inactive.
On to `C=C(C)CCO`, for which the Potency entry in assay [1], in assay [2], in [3], in assay [5], in assay [6] and in assay [7] was “inactive” in each case. For the same molecule, the Potency result in assay [8], in assay [9], in assay [10], in assay [11], in [12] and in assay [18] was “inactive” throughout. Besides, the Potency result in assay [13], in [14], in [15], in assay [16] and in assay [17] was “inactive” in each case. Further, the result in assay [4] was inactive.
In the case of `CCCCCCC(=O)OCC`, the Potency entry in assay [1], in assay [2], in assay [3], in assay [5], in [6] and in [7] was “inactive” each time. For the same molecule, the Potency entry in [8], in [9], in assay [10], in assay [11], in [12] and in assay [18] was “inactive” throughout. The Potency entry in assay [13], in [14], in assay [15], in assay [16] and in [17] was “inactive” each time. For the same molecule, the outcome in [4] was inactive.
